In PubChem BioAssay AID588391 (Broad Institute, 2011):
Out of some 350,000 compounds screened, about 180 (0.051%) were called active.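 How the source made its calls: active means mean inhibition across replicates of 30% or more, whatever share of single replicates reach that level; inconclusive means mean inhibition below 30% while every single replicate reaches 30%; inactive means the rest.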 The list comes from a sample in which actives are over-represented; it also holds similar structures and randomly drawn compounds.

Biological target: Protein disulfide-isomerase (Homo sapiens) (UniProt P07237)
Test: blockers of PDI-driven insulin aggregation – biochemical, turbidity, single point, plate reader, primary screen (AID 588391);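 further: absorbance from insulin aggregation driven by PDI reduction with DTT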
Conditions: A650, 90 min, at 10 µM, hits give high values

Sequence of Protein disulfide-isomerase (Homo sapiens) (P07237 whole entry, looked up): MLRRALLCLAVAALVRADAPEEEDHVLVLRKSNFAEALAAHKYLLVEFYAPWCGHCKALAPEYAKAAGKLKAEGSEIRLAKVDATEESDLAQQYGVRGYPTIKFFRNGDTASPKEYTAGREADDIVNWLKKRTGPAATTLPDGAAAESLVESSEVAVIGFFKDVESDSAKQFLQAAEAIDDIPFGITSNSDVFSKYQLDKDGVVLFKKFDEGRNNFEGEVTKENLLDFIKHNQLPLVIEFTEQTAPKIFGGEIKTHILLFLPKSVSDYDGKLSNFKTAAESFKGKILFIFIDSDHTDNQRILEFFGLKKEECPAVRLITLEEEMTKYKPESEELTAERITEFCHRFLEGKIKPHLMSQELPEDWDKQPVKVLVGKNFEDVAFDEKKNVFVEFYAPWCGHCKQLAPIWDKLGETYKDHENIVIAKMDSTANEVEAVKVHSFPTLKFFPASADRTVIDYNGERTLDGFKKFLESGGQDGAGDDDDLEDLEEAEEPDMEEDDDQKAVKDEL

inhibition, active:
O=C(CCc1ccc(O)cc1)NN=Cc1cc(Br)ccc1O 44.5%, CCOC(=O)c1c(CN(C)C)n(-c2ccccc2)c2cc(Br)c(O)cc12 39.9%, CC(=O)OC1CCC2C3CCC4=C(CC(F)C(=O)C4)C3CCC12C (stereo unspecified) 70.6%

inhibition, inactive:
CCOC(=O)C1CCN(Cc2c(C(=O)N3CCOCC3)nc3c(C)cccn23)CC1 -7.14%, COc1cccc(-c2ccc3c(c2)N(Cc2ccccc2OC)C(=O)C(C)S3)c1 (stereo unspecified) 0.226%, CCOC(=O)c1ccc(-c2ccc3ncnc(N(C)Cc4sccc4C)c3c2)o1 -3.79%, OCCN1CCN(c2ncnc3c2ncn3[C@H]2CN(Cc3ccco3)C[C@@H](CO)O2)CC1 -4.02%, O=C(NCCO)c1cccc(-c2cccc3nccn23)c1 -96.6%, CC1(C(=O)NS(=O)(=O)c2cccc(OC(F)F)c2)CCN1C(=O)COc1ccc(Cl)cc1 (stereo unspecified) -2.12%, CC(=O)Nc1cc(-c2ccc(N3CCN(C)CC3)cc2)cn2c(-c3ccc(F)cc3)cnc12 0.066%, NCCCNC(=S)NCCCN(Cc1ccc(Cl)cc1)c1ccc(Br)cn1 22.2%, CC(C)c1cccc(-c2csc(C(O)c3ccccc3)n2)c1 (stereo unspecified) 4.52%, COc1ccc(-c2cc3nc(NCCOc4ccccc4)ccn3n2)cc1 8.41%, CSc1ccc(CNC(=O)C2(C)CCCN2C)cc1 (stereo unspecified) -9.77%, OC(c1ccc(Cl)cc1)c1ncc(-c2ccc(Cl)cc2)[nH]1 (stereo unspecified) -6.36%, CCCNC(=O)c1cc(C2CCCCN2S(=O)(=O)c2ccc(C#N)cc2)on1 (stereo unspecified) 9%, O=C(/C=C/c1ccc(Cl)cc1)N1CCN(c2ccccc2[N+](=O)[O-])CC1 -3.05%, CC(=O)Nc1cccc(-c2cc(NC(C)=O)c3ncc(-c4ccccc4)n3c2)c1 0.99%, OC(c1ccccc1)c1nc(-c2cnc3ccccc3c2)cs1 (stereo unspecified) 4.04%, CCNC(=S)Nc1ccc2c(c1)c(=O)n(C)n2Cc1ccc(Cl)cc1 7.91%, O=C(c1cc(C2CCCCN2S(=O)(=O)c2ccccc2)on1)N1CCOCC1 (stereo unspecified) -7.54%, CC1(Cc2cccc(C#N)c2)C(=O)Nc2ccc(-c3cccc(C(F)(F)F)c3)cc21 (stereo unspecified) 10.6%, CCc1ccc2c(c1)NC(=O)C2(C)Cc1ccc(OC(F)(F)F)cc1 (stereo unspecified) 8.05%, Cc1cc(C)n2nc(SCC(N)=O)nc2n1 -1.27%, CCOC(=O)c1ccccc1NC(=O)COC(=O)C(Cc1c[nH]c2ccccc12)NC(C)=O (stereo unspecified) 5.96%, CCc1nc2c(OCCOc3ccccc3)cccn2c1N(C=O)Cc1ccc(OC)cc1 3.19%, CN1CCN(C(=O)c2ccc(-c3cc4nc(NCc5cccnc5)n(C)c(=O)c4s3)cc2)CC1 16.2%, COc1ccc(C(=O)N2CCCCC2c2cc(C(=O)Nc3ccccc3)no2)cc1 (stereo unspecified) -4.91%, Cc1cccnc1C(NC(=O)C1CCN(Cc2ccc(Cl)c(Cl)c2)CC1)c1ccc(Cl)cc1 (stereo unspecified) -20.8%, Cc1ccc(CNC(=O)Nc2nnc([C@H]3C[C@H](O)[C@@H](CO)O3)s2)cc1 -0.839%, CCCC(=O)N1CCC1(C)C(=O)Nc1ccc(-n2cncn2)cc1 (stereo unspecified) 4.25%, CCCNC(=O)C1(C)CCN1C(=O)Cc1ccc(-c2ccccc2)cc1 (stereo unspecified) 12.7%, CCOc1cc(N2CCOCC2)c(OCC)cc1NC(=O)c1ccc(C)s1 -4.12%, CC(=O)Nc1cccc(-c2ccnc3c2CC(C)(C(=O)NCc2ccco2)O3)c1 (stereo unspecified) 2.4%, O=C(Nc1ccc(Cl)c(C(F)(F)F)c1)C1Cc2c(-c3ccccc3Oc3ccccc3)ccnc2O1 (stereo unspecified) -5.07%, CC(=O)Nc1ccc(-c2ccnc3c2CC(C(=O)NC(C)C)O3)cc1 (stereo unspecified) -7.94%, O=C(NCc1ccco1)c1cccc(-c2ccc3nncn3c2)c1 3.75%, COc1ccc(C(C)(O)c2nc(-c3cc(F)cc(F)c3)cs2)cc1 (stereo unspecified) -18.6%, COCOc1cccc(CN2CCC(C)(Oc3ccc(SC)cc3)C2)c1 (stereo unspecified) -14.7%, Cc1cccc(-c2cnc(C(O)c3cc(C)cc(C)c3)[nH]2)c1 (stereo unspecified) 8.93%, CCNC(=O)C1(C)CCN(C(=O)c2ccccc2)C1 (stereo unspecified) -56.1%, CC(=O)Nc1ccc(C=CC(=O)c2ccc([N+](=O)[O-])cc2)cc1 -14.3%, COc1cncc(-c2cnc3sc(NCCc4ccccn4)nn23)c1 -1.86%, OC[C@@H]1CN(Cc2ccncc2)C[C@H](n2cnc3c(N4CCN(c5ccccc5)CC4)ncnc32)O1 -1.41%, COc1ccc(NC(=O)C2(C)Cc3c(-c4cccc(NC(C)=O)c4)ccnc3O2)cc1 (stereo unspecified) -2.98%, CCN(CC)C(=O)C1CCCN(Cc2cccc(Cl)c2)C1 (stereo unspecified) -5.23%, CN(C)C(=O)c1cccc(-c2cnc3sc(NCc4ccc5c(c4)OCO5)nn23)c1 9.47%, O=C(NCc1ccc(F)cc1)c1cc(C2CCCCN2C(=O)c2ccccn2)on1 (stereo unspecified) -12%, CCCNC(=O)C1(C)CCN(Cc2csc(-c3ccc(Cl)cc3)n2)C1 (stereo unspecified) 14.3%, CC1(Oc2ccc(Cl)cc2)CCN(Cc2csc3ccccc23)C1 (stereo unspecified) -0.538%, CCc1nc2ccc(C(=O)Nc3cccc(OC)c3)cn2c1N(CCC(C)C)CCN(C)C 7.59%, CC1(C(=O)NS(=O)(=O)c2ccc3ccccc3c2)CCN1C(=O)C1(c2ccc(Cl)cc2)CCC1 (stereo unspecified) 8.48%, CCCCN(C=O)c1c(CC)nc2c(OCCC3CCCCC3)cccn12 -6.94%, Cc1ccc(Cn2c(C)c(C(=O)NCc3ccccc3C(F)(F)F)sc2=O)cc1 -2.82%, Cc1ccc(-c2cnc(C(O)c3cc(Cl)cc(Cl)c3)[nH]2)cc1 (stereo unspecified) -2.73%, COc1ccc(CC(N)c2csc(NC(=O)Cc3ccccc3)n2)cc1 (stereo unspecified) 8.14%
